Hits are enriched below; roughly 3.6% of the tested compounds scored in any of these assays.
LGR2 antag – inhibitors of bursicon-induced Drosophila LGR2 receptor cAMP signaling; HEK293 LGR2, CRE-luciferase, bursicon-stimulated, 4 h; 380,000 compounds, 0.35% hits; inhibition, % at 9.99 µM;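 active = drop in luminescence signal, shown as inhibition above about 50% in the replicate tests, limit read from the data, passing the limit was not always enough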;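 note: agonist challenge used bursicon conditioned medium at about half maximal strength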
HSF1 inhib – HSF1 inhibition | NIH3T3-HGL HSE-luciferase, MG132-induced, luminescence 8 h; hits give low values | activity change, negative = inhibition, % at 7.5 µM (by protocol) | 300,000 compounds, 0.77% hits;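 active = more than half of replicate wells show activity change below -50%, luminescence cut by over half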;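 note: luciferase reports HSF-1 transcriptional activity via heat shock element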
LMP1 NFkB inh – inhibitors of Epstein-Barr LMP1-induced NF-kappaB reporter; LMP1-induced NF-kappaB luciferase reporter cells, luminescence; inhibition, % at 12.5 µM; 350,000 compounds, 0.69% hits; AID 504558; in the data active = inhibition above about 41%
TROY NFkB inh – inhibitors of TROY-dependent NF-kB signaling. Q293 LMP1-TROYcd NF-kB luciferase reporter, 4 h. inhibition, % at 10 µM. 360,000 compounds, 0.98% hits;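 active = compounds whose plate-normalised and pattern-corrected inhibition of the luciferase reporter signal at the single screening dose is 50% or more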
HSF1 activator – increases HSF-1 driven luciferase reporter signal; 300,000 compounds, 1.7% hits; activation, % at 9 µM; NIH3T3-HGL HSF-1 luciferase reporter, MG132, 8 h; 100% = twice DMSO control signal;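 active = mean replicate activation of at least 50% with a set share of replicates each reaching 50%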
TWEAK-Fn14 inh – inhibitors of TWEAK-Fn14 interaction signaling; TWEAK-stimulated Fn14 reporter cells, luciferase luminescence, 8 h; inhibition, % at 10 µM; 360,000 compounds, 2% hits; AID 1159606; in the data active = inhibition above about 50%
Of the large screens only hits and unclear results are named; the others gave an inactive call.

O=C(OCc1nnc(-c2ccc(Cl)cc2)o1)c1ccc(O)cc1	none
Cc1nc2nc(-c3ccc(F)cc3)cn2nc1C	HSF1 activator inconclusive
C/C=C/c1cnc2c(c1)C(=O)N([C@@H](C)CO)C[C@@H](C)[C@@H](CN(C)C(=O)C1CCC1)O2	none (no result: HSF1 inhib, LMP1 NFkB inh, TROY NFkB inh, HSF1 activator, TWEAK-Fn14 inh)
COc1ccc(C2Nc3ccccc3C(=O)N2Cc2ccco2)cc1COc1ccc(F)cc1 (stereo unspecified)	HSF1 activator 103.0 (no result: LGR2 antag)
N/C(=N\OC(=O)c1ccccc1)c1ccccn1	LGR2 antag 95, HSF1 inhib -65, LMP1 NFkB inh 45, TROY NFkB inh 75, TWEAK-Fn14 inh 96
Cc1nn(-c2ccccc2)c(C)c1-c1nnc(-c2c(C)nn(-c3ccccc3)c2C)o1	TROY NFkB inh 50
C[C@H]1CN([C@@H](C)CO)C(=O)Cc2cc(NC(=O)Nc3cccc4ccccc34)ccc2O[C@H]1CN(C)S(=O)(=O)c1cccs1	none (no result: HSF1 inhib, LMP1 NFkB inh, TROY NFkB inh, HSF1 activator, TWEAK-Fn14 inh)
CC1=C(Sc2nc3ccccc3[nH]2)C(=O)NC(C)(C)C1	HSF1 activator 60 (no result: LGR2 antag)
COc1cc(CN2CCc3ccccc3C2)cc([N+](=O)[O-])c1O	none
COc1cc(/C=C2/SC(=Nc3ccc(O)cc3)NC2=O)ccc1O	TWEAK-Fn14 inh 60
CCn1nc(C)c(/C=N/NC(=O)c2c[nH]c3ccccc23)c1C	HSF1 inhib -70
Cc1ccccc1N(CC(=O)NCc1ccc2c(c1)OCO2)C(=O)C1CSC(=O)C1 (stereo unspecified)	TWEAK-Fn14 inh 50
Cc1cc(C)c(N(C(=O)c2csnn2)C(C(=O)NC2CCCC2)c2ccncc2)c(C)c1 (stereo unspecified)	HSF1 inhib -76
CCc1nnc(N/N=C/c2ccccc2F)n1N	HSF1 activator 59
COc1cc(CNc2ncnc3c2ncn3[C@H]2CN(Cc3ccc(-c4ccccc4)cc3)C[C@@H](CO)O2)cc(OC)c1OC	TWEAK-Fn14 inh 69 (no result: HSF1 inhib, LMP1 NFkB inh, HSF1 activator)
CN(C)C(=O)c1ccc(-c2ccccc2[C@H]2[C@H](C#N)N(C(=O)C3CCCC3)[C@H]2CO)cc1	none (no result: HSF1 inhib, LMP1 NFkB inh, TROY NFkB inh, HSF1 activator, TWEAK-Fn14 inh)
Cc1oc(-c2ccc(Cl)cc2)nc1CN1CCCC(C(=O)NC2CC2)C1 (stereo unspecified)	none
Cc1c2c(nc3ccccc13)CCC(C(C)(C)C)C2 (stereo unspecified)	HSF1 activator 57 (no result: LGR2 antag)
CC(=O)Nc1ccc2c(c1)C(=O)N(C)[C@H]1CC[C@@H](CC(=O)NCCCN3CCOCC3)O[C@H]1CO2	none (no result: HSF1 inhib, LMP1 NFkB inh, TROY NFkB inh, HSF1 activator, TWEAK-Fn14 inh)
CCOC(=S)SCC(=O)Nc1nc(-c2ccc(Br)cc2)cs1	none
CNC(=S)Nc1ccc([N+](=O)[O-])c(C)c1	TWEAK-Fn14 inh 68
Cc1ccc(S(=O)(=O)NCc2ccc(C(=O)N3CCN(c4ccc([N+](=O)[O-])cc4)CC3)cc2)cc1	TWEAK-Fn14 inh 50
C[C@H](CO)N1C[C@H](C)[C@@H](CN(C)S(=O)(=O)c2ccc(Cl)cc2)OCCCC[C@H](C)Oc2ccc(NS(=O)(=O)c3cccs3)cc2C1=O	none (no result: HSF1 inhib, LMP1 NFkB inh, TROY NFkB inh, HSF1 activator, TWEAK-Fn14 inh)
CC(=O)N1[C@H](CO)[C@H](c2ccc(-c3ccccc3)cc2)[C@@H]1CNC(=O)NC(C)C	none (no result: HSF1 inhib, LMP1 NFkB inh, TROY NFkB inh, HSF1 activator, TWEAK-Fn14 inh)
O=C(C[C@H]1C[C@@H]2c3cc(NC(=O)Nc4ccc(F)cc4)ccc3O[C@@H]2[C@H](CO)O1)NC1CCCCC1	none (no result: HSF1 inhib, LMP1 NFkB inh, TROY NFkB inh, HSF1 activator, TWEAK-Fn14 inh)
Cc1ccc(-c2nc3ncccn3c2Nc2ccccc2C)o1	HSF1 activator 57
CCOc1ccc(C(=O)O/N=C(\N)c2ccccn2)cc1	LGR2 antag 103, HSF1 inhib -80, LMP1 NFkB inh 88, TROY NFkB inh 87, TWEAK-Fn14 inh 103
COc1ccc2c3c([nH]c2c1)[C@H](CO)N(C(=O)C1CC1)CC31CN(S(C)(=O)=O)C1	none (no result: HSF1 inhib, LMP1 NFkB inh, TROY NFkB inh, HSF1 activator, TWEAK-Fn14 inh)
COc1ccc(CNC(=O)CCS(=O)(=O)c2ccc3c(c2)oc(=O)n3C)cc1	none
CCOc1cc(C(=S)N2CCOCC2)ccc1OS(=O)(=O)c1ccc(OC)cc1	HSF1 inhib -78
O=C(C[C@@H]1CC[C@@H](NS(=O)(=O)c2ccccc2)[C@@H](CO)O1)NCc1ccccc1F	none (no result: HSF1 inhib, LMP1 NFkB inh, TROY NFkB inh, HSF1 activator, TWEAK-Fn14 inh)
Cc1cc(C)cc(NC(=O)Nc2ccc3c(c2)N(C)C(=O)CS3)c1	none
CC1(C)CC(=O)C=C(Nc2ccc3c(c2)OCCO3)C1	TWEAK-Fn14 inh 70 (no result: LGR2 antag)
COc1ccccc1CC(=O)O/N=C(\N)Cc1cccc2ccccc12	none (no result: LGR2 antag)

Bioassay records deposited in PubChem BioAssay by several laboratories.
